# KB-V1 cytotox = kills drug-selected multidrug resistant KB-V1 cells; KB-V1 MDR cells viability, CellTiter-Glo, 72 h; 400,000 tested, 3.4% active; AID 1347076; Potency, µM (top dose mostly 46.1 µM), hits mostly cytotoxic; further: potency means the concentration at half of the fitted maximal effect; on the % scale 0 is the no-effect control and ±100 the full control effect; nearly all actives have a fitted effect of over 60% in size
#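 qHTS viability screen in drug-selected KB-V1 MDR cells: 72 h compound treatment at 37 degrees C, ATP luminescence end point.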
# MCF10A rereplic = inducers of DNA re-replication in MCF 10A breast cells | 350,000 tested, 2.9% active | Potency, µM (highest dose often 46.1 µM), for inactives: top-dose activity, positive = re-replication, usual class: activators | AID 624296 | MCF 10A DNA re-replication, Hoechst nuclear intensity, 48 h; further: potency means the concentration at half of the fitted maximal effect; % of control where 0% means no effect; nearly all actives have a fitted effect of over 50% in size
# KCNH2 3.1 block = inhibitors of human KCNH2 3.1 potassium channel isoform; U2OS KCNH2 3.1, thallium flux FluxOr; hits give low values; activity change, % (tested at about 1.8 µM); 340,000 tested, 0.95% active;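 active means maximum activity change below -70%; inconclusive means maximum activity change from -70% to -50%; inactive means maximum activity change above -50%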;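 further: thallium influx rate constant from kinetic fluorescence after stimulation buffer; on the % scale 0 is the no-effect control and ±100 the full control effect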
#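 Normalized rate constant (relative to positive and negative DMSO controls) derived from a 2 min kinetic fluorescence read after stimulation; U2OS cells expressing the 3.1 isoform via virus at 1.77 x 10^8 /mL.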
# KB-3-1 tox = kills parental KB-3-1 adenocarcinoma cells; Potency, µM (highest dose often 46.1 µM), most hits filed as cytotoxic; AID 1347075; 400,000 tested, 1.4% active; KB-3-1 viability, CellTiter-Glo ATP luminescence, 72 h; further: potency means the concentration at half of the fitted maximal effect; on the % scale 0 is the no-effect control and ±100 the full control effect; nearly all actives have a fitted effect of over 60% in size
#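 Parental KB-3-1 viability, qHTS format: 72 h compound exposure, 37 °C; CellTiter-Glo; media-only wells and DMSO plates as controls; concentration-effect fits on corrected data.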
# hERG WT inh = inhibitors of human wildtype KCNH2 potassium channel; Q12809; U2OS, BacMam KCNH2, thallium flux FluxOr; hits give low values; activity change, % at 1.84 µM; 340,000 tested, 0.37% active;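 active means maximum activity change below -70%; inconclusive means maximum activity change between -70% and -50%; inactive means maximum activity change above -50%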; further: on the % scale 0 is the no-effect control and ±100 the full control effect
# Target sequence (Q12809 whole entry, looked up): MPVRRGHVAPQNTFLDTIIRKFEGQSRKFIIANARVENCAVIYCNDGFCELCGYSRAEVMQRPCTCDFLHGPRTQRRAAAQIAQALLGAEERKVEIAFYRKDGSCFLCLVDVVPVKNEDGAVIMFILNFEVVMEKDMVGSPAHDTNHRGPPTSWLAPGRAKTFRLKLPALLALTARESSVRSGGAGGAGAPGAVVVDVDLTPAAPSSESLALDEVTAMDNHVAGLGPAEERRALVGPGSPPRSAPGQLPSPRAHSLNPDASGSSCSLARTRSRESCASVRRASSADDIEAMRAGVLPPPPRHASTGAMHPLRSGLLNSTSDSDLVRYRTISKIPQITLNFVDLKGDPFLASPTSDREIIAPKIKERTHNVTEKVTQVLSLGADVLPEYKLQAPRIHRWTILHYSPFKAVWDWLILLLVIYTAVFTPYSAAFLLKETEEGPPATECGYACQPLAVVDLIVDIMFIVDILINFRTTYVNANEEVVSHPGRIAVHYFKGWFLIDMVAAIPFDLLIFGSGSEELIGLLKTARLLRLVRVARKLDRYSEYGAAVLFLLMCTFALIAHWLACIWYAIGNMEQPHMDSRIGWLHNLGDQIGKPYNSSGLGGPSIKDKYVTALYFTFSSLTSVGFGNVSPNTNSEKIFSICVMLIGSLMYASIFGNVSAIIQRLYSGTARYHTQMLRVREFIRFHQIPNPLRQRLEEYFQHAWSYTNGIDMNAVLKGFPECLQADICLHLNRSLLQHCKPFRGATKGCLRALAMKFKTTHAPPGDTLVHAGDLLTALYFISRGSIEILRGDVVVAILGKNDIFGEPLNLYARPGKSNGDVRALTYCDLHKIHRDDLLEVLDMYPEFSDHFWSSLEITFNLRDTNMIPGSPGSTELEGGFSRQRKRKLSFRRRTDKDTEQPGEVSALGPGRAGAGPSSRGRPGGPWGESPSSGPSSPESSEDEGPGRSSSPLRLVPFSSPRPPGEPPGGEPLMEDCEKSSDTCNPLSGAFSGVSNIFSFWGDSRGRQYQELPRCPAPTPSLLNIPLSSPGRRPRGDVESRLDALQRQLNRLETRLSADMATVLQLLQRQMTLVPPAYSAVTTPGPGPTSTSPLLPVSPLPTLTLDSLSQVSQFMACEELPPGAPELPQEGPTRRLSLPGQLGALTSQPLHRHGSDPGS
#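 U2OS cells were transduced with wild-type KCNH2 virus (2.03 x 10^8 / mL) for 4 h at room temperature, then cultured overnight at 37 C. Thallium flux was read with FluxOr dye. Rate constants were normalized to DMSO controls.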
# SW480 rerep = inducers of DNA re-replication in SW480 colon cancer cells; 340,000 tested, 1.8% active; Potency, µM (series often up to 46.1 µM), inactives show at the top dose re-replication activation, hits mostly activators; SW480 DNA re-replication, Hoechst DNA content imaging, 48 h; AID 624297; further: potency means the concentration at half of the fitted maximal effect; % of control where 0% means no effect; nearly all actives have a fitted effect of over 55% in size
#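 Image-based DNA-content assay: after two days of treatment, nuclei were labelled with the DNA dye Hoechst and imaged, and hits were compounds raising the count of nuclei showing high fluorescence intensity.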
# * = called active by the depositor; i = inactive; ? = inconclusive; . = not tested or not shown; ! = repeats disagree; [ ] = another dose, or the depositor's remark. This is a sample that favours compounds with a hit; in the whole collection about 7.6% have one here. Unless noted, the call rests on the fitted dose curve; in most records, active means well fitted curve in the direction sought with a large enough effect; inconclusive means small, poorly fitted or top-dose-only effect, or another doubt; inactive means no such curve, though single readings can be large; an effect the other way counts as inactive or inconclusive.
SMILES,KB-V1 cytotox,MCF10A rereplic,KCNH2 3.1 block,KB-3-1 tox,hERG WT inh,SW480 rerep
C[N+]1([O-])[C@@H]2CC[C@H]1CC(OC(=O)[C@@H](CO)c1ccccc1)C2 (stereo not given in full),.,2%[20.6 µM],.,.,.,-1%[20.6 µM]
O=c1c2ccccc2nc(/C=C/c2ccc(O)cc2)n1-c1ccccc1O,i,21µM*,8,21µM*,3,17%
Cc1cc(C)c(N=Cc2c(O)[nH]c(=O)[nH]c2=O)c(C)c1,5.2µM*,-1%,-3,6.5µM*,2,-1%
Cc1ccsc1C(=O)C1CCCN(Cc2cccn2-c2ccccn2)C1 (stereo not given),i,-2%,-75*,?,-26,9%
CCC(=O)Nc1nc2ccccc2n1CCN(C)C,i,?,-26,i,8,-9%
CN1C[C@H](C(=O)N[C@]2(C)O[C@@]3(O)C4CCCN4C(=O)[C@H](Cc4ccccc4)N3C2=O)C[C@@H]2c3cccc4[nH]cc(c34)C[C@H]21 (stereo not given in full),.,4%,.,.,.,1%[4.21 µM]
CCC(=O)[C@@H](C)[C@@H](O)[C@H](C)C[C@@H](C)C1OC(=O)C[C@@]2(O)CC=C(C)C(O2)C(C)=CCCC[C@H](O[C@H]2C[C@@H](OC(N)=O)[C@H](O)[C@@H](C)O2)C=C[C@H](C)C[C@H]1C (stereo not given in full),?,.,.,0.65µM*,.,.
c1ccc(-c2[nH]c(-c3ccccc3)[n+](CC3CO3)c2-c2ccccc2)cc1 (stereo not given),?,13µM*,4,?,1,.
F/C(COc1ccc2c(c1)[nH]c1ccccc12)=C1/CN2CCC1CC2,.,22%,.,.,.,10%
CCOc1ccc(-c2c(C)n(-c3ccc(OCC)cc3)c3[n+]2CCCCC3)cc1,i,?,-112*,1.6µM*,-8,?
c1ccc(Nc2ccc3ccccc3c2)cc1,i,5%,2,i,-3,-5%
Cc1ccccc1C(O)(Cc1ccccc1)C1CN2CCC1CC2 (stereo not given),?,4%,-40,10µM*,-5,-8%[9.22 µM]
CC(=O)[C@H]1[C@H](C#N)C[C@H]2[C@@H]3CC=C4C[C@@H](O)CC[C@]4(C)[C@H]3CC[C@@]21C,?,-5%,7,?,0,?
C[C@H]1O[C@@H](O[C@H]2[C@@H](O)C[C@H](O[C@H]3[C@@H](O)C[C@H](O[C@H]4CC[C@@]5(C)[C@H](CC[C@@H]6[C@@H]5CC[C@]5(C)[C@@H](C7=CC(=O)OC7)CC[C@]65O)C4)O[C@@H]3C)O[C@@H]2C)C[C@H](O)[C@@H]1O,0.18µM*,0.065µM*,0,?,4,0.21µM*
CC1CC2(C)C(CCC3C2CCC2(C)C(OP(=O)(N4CC4)N4CC4)CCC32)CC1=O (stereo not given),i,13µM*,-10,i,-8,-3%
COc1ccc(CNCCc2c(C)[nH]c3ccc(OC(F)(F)F)cc23)c(OC)c1,7.3µM*,21µM*,-78*,?,4,?
N[C@H]1C[C@H]1c1ccccc1,.,0%,.,.,.,-6%
NCC(=O)c1cccc([N+](=O)[O-])c1,i,.,.,i,.,.
COc1ccc(Cn2c(=O)oc3ccc(C)cc32)cc1OC,?,-182%[0.0737 µM],10,i,5,?
COCC(C)N(C(=O)CCl)c1c(C)csc1C (stereo not given),.,1%,.,.,.,-1%
CCN(CC)P(=S)(c1c(C)nc2ccccn12)c1c(C)nc2ccccn12,i,65%,23,?,-1,10µM*
CSc1cc(-c2ccccc2)n(Cc2c(Cl)cccc2Cl)c(=O)c1C#N,?,?,-15,3.3µM*,-5,0%
O=C(CCc1nc(C2=CCN(Cc3cccc(Cl)c3)CC2)no1)Nc1ccccc1F,i,.,.,i,.,.
COC(=O)C1=C(C(=O)OC)C2OC1c1cc3ccccc3cc12,i,?,-15,i,6,13µM*
CCOc1ccc2nc(N(CCN(CC)CC)C(=O)c3ccc([N+](=O)[O-])cc3)sc2c1,i,?,6,i,18,?
SMILES,KB-V1 cytotox,MCF10A rereplic,KCNH2 3.1 block,KB-3-1 tox,hERG WT inh,SW480 rerep
CC[C@@H]1[C@@H]2C[C@H]3[C@H]4N(C)c5ccccc5[C@@]45C[C@@H]([C@@H]2[C@@H]5O)N3[C@H]1O,.,1%[20.6 µM],.,.,.,-3%[20.6 µM]
ClC1=C(Cl)C(Cl)=C(Cl)C1=C/C=C/c1ccccc1,4.1µM*,3.7µM*,14,4.6µM*,4,?
CCOC(=O)[C@]12Cc3cc(OC)ccc3[C@H]1N(C(C)C)C(=O)c1cc(OC)ccc12,6.5µM*,.,.,10µM*,.,.
CCOc1ccc(N2C(=O)/C(=C/c3ccco3)C(=O)NC2=S)cc1,i,3%,6,i,16,?
Cc1nc2cc(-c3ccc(Cl)cc3)nn2c(C)c1CCC(=O)N1CCC2(CC1)OCCO2,18µM*,14%,-11,i,0,-4%
CCOC(=O)C1(CCOc2ccccc2)CCN(Cc2ccc(C)s2)CC1,i,20%,-84*,?,-94*,?
OC(Cn1cncn1)(Cn1cncn1)c1ccc(F)cc1F,i,-7%,-7,i,-3,?
O=C1CCCCC1,i,6%,-7,i,7,-40%
Nc1ccc2ccc3cccc[n+]3c2c1,i,1%,15,?,10,2.9µM*
Cc1ccc(-n2c(/C=C/c3cc(Br)cs3)nc3ccccc3c2=O)cc1,i,.,.,i,.,.
Cc1nn(-c2nccs2)c2c1C(=O)CC(C)(C)C2Br (stereo not given),i,?,-3,i,4,?
CCn1c(=O)oc2cc(NC(=O)CCl)ccc21,?,?,-5,?,2,?
COc1ccc(OCC(=O)N2CCCC(N3CCN(c4ccccc4C)CC3)C2)cc1 (stereo not given),.,1%,-74*,.,16,7%
C[C@]12CC[C@H]3[C@@H](CCC4=CC(=O)CC[C@@]43C)[C@@H]1CC[C@@H]2O,3.7µM*,7%,.,10µM*,.,-10%
O=C1CC(c2ccc(C(F)(F)F)cc2)c2c(c3ccccc3oc2=O)O1 (stereo not given),i,.,.,i,.,.
COc1cc(CN2CCCC(CCC(=O)NCc3ccc(C)o3)C2)cc2c1OCO2 (stereo not given),i,?,-8,i,.,?
N#C/C(=C(/O)c1ccc(S(=O)(=O)N(CCCl)CCCl)cc1)c1nc2ccccc2[nH]1,i,10µM*,10,i,2,?
CCOC(C(=O)OCCCN(CC)CC)(c1ccccc1)c1ccccc1,i,?,2,i,9,28%
COc1ccc(S(=O)(=O)Nc2ccccc2OC)cc1N=Nc1c(O)[nH]c(=S)[nH]c1=O,i,21µM*,4,i,4,9%
Cc1cc(Cl)ccc1C(=O)C1CCCN(C2CCSCC2)C1 (stereo not given),i,-18%,-87*,i,-34,20%
COC(=O)[C@@]1(Cc2ccccc2)[C@H]2C(=O)N(Cc3ccccc3)C(=O)[C@H]2[C@H]2CN=C(SCc3ccc(C#N)cc3)N21,i,5%,-22,i,-3,?
COc1cc(C2c3cc4c(c(O)c3CC3COC(=O)C32)OCO4)cc(OC)c1O (stereo not given),0.18µM*,.,.,0.016µM*,.,.

# High-throughput results as filed in PubChem.
